Lmaj promast: Leishmania major promastigote growth inhibition, primary screen; Leishmania major promastigotes, resazurin fluorescence viability; inhibition, % at 10 µM; hit rate 9% among 200,000; AID 1063, 2008; in the data active means inhibition above about 50%;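 further: promastigotes grown with compound for 44 hours at 28 °C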
CHOP inh: inhibitors of CHOP promoter induction, primary screen, cell-based, unfolded protein response, luciferase reporter; CHO-K1 CHOP-promoter luciferase, tunicamycin-induced, 15-18 h; inhibition, % at 10 µM; hit rate 3.8% among 220,000; AID 2732, 2010;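 active means compounds that reduced the stress-induced luciferase reporter signal by more than about 70% of percent inhibition, limit read from the data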;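 further: 0% = tunicamycin plus vehicle and 100% = wells without tunicamycin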
Arbovirus anti: antivirals against arbovirus infection, primary screen, cell-based, full library, 10K replicate subset; inhibition, % at 10 µM; hit rate 0.37% among 200,000; arbovirus infection cell-based antiviral screen; in the data active means inhibition above about 30%
WT yeast gro inh: growth inhibition of WT strain, primary screen, mitochondrial fusion inhibitor project, WT and mutant strains, chemical genetic. mitochondrial fusion phenotypic screen. inhibition, % at 10 µM. hit rate 2.1% among 190,000; in the data active means inhibition above about 58%; tested in S. cerevisiae
Numbers without * were called inactive; nt = no result given. Shown are actives, neighbours in structure and some others; about 12% of the full set was active somewhere.

SMILES | Lmaj promast | CHOP inh | Arbovirus anti | WT yeast gro inh
CCN(CC)C(=O)COc1ccc(C=O)cc1OC | -4.3 | 3.6 | 2.7 | -8.2
COC(=O)c1cc(=O)n(Cc2ccco2)c(=Nc2ccc(F)cc2)s1 | 95.6* | 6.8 | -21.7 | 13.4
CCCc1sc(N)nc1-c1ccc(Cl)cc1 | 20.7 | 34.7 | 5.3 | 69.0*
Oc1cccc(/C=N/N2CCN(C3c4ccccc4-c4ccccc43)CC2)c1 | nt | -4.5 | nt | nt
O=C(Cn1ncc(Cl)c(Cl)c1=O)N1CCc2ccccc21 | 87.0* | 36.2 | -27.0 | -11.5
CCOC(=O)CC(=O)CSc1nc(C)cc(-c2cccnc2)c1C#N | -6.2 | 9.2 | 5.5 | 0.8
COc1ccc(-c2cn3cc(Cl)ccc3n2)cc1OC | 44.9 | nt | -0.1 | -4.2
Oc1ccc(N2CCN(c3nnnn3-c3ccccc3)CC2)cc1 | 7.1 | 19.0 | -22.9 | -9.2
O=c1oc(-c2ccc(Cl)c(Cl)c2)nn1-c1ccc(C(F)(F)F)cn1 | nt | 9.9 | nt | nt
CCOC(=O)C(CC)(CC)C(=O)/C=C/c1cccc(Br)c1 | 100.0* | nt | nt | nt
Cc1ccc(N2CC(C(=O)Nc3nnc(SCC(=O)Nc4cc(C)on4)s3)CC2=O)cc1 (configuration not stated) | 59.6* | 32.5 | -3.9 | -2.3
CC1=NN(C(N)=S)C(=O)C1N=Nc1ccc(O)cc1 (configuration not stated) | 57.8* | 18.8 | -23.5 | 21.4
CCC(=O)N1CCN(c2ccc(NC(=O)c3cc4ccccc4o3)cc2Cl)CC1 | 37.0 | nt | -41.4 | -17.4
O=C(/C=C/c1ccco1)Nc1cccc(NC(=O)/C=C/c2ccco2)n1 | 64.1* | -46.7 | 7.0 | 59.5*
Cc1cc(CN2CCCC(CO)(Cc3cccc(Cl)c3)C2)n[nH]1 (configuration not stated) | 29.2 | 23.1 | -4.2 | 16.9
CC1(c2ccccn2)Nc2ccccc2-c2nc3ccccc3n21 (configuration not stated) | 52.9* | 24.8 | -0.6 | 0.2
CCCC1=[N+](CC(=O)c2ccc(C)cc2)CCn2cccc21 | 13.5 | -9.2 | 8.9 | -6.3
Cn1c(N)c(C(=O)COC(=O)CCOc2ccc(C(C)(C)C)cc2)c(=O)n(C)c1=O | 2.5 | 71.0* | -2.8 | 44.5
CN(C)CCNC(=O)/C(=C/c1ccc(-c2cccc([N+](=O)[O-])c2)o1)NC(=O)c1ccccc1 | 46.0 | 2.7 | -16.6 | 0.0
CCOc1nc(-c2ccccc2O)nc2ccccc12 | -6.1 | 34.5 | 7.2 | 0.1
O=C(COC(=O)CCc1ccccc1)Nc1ncc(Cl)cc1Cl | -6.3 | 17.3 | -1.5 | 0.4
Cc1ccc(NC(=S)NC2CC3CCC(C2)N3Cc2ccco2)c(C)c1 (configuration not stated) | 89.3* | 0.0 | 15.3 | 16.5
CCC(=O)N=c1ccn(C2=Nc3ccccc3NC2=C(C#N)C#N)cc1 | nt | 5.5 | nt | nt
Cc1cc(C)c2c(CN3CCN(Cc4ccc5c(c4)OCO5)CC3)cc(=O)oc2c1 | 25.5 | 33.6 | 6.3 | 40.7
COc1cc(C(=O)Nc2sc(C)c(C)c2C(=O)O)cc(OC)c1OC | -6.3 | -12.6 | 44.4* | -12.2
SMILES | Lmaj promast | CHOP inh | Arbovirus anti | WT yeast gro inh
CCC(C)(C)C1CCC(=NNS(=O)(=O)c2ccc(C)c([N+](=O)[O-])c2)CC1 (configuration not stated) | -5.4 | 70.4* | -18.4 | 2.9
Cc1ncccc1C(=O)N1CCCC(C(=O)c2ccc3c4c(cccc24)CC3)C1 (configuration not stated) | 9.9 | 18.9 | -2.4 | -12.7
O=C(N/N=C/c1ccncc1)c1cccc([N+](=O)[O-])c1 | -1.8 | 6.7 | -10.1 | -7.0
O=C(c1ccccc1)c1c[nH]c(C(=O)C(Cl)(Cl)Cl)c1 | 86.8* | 18.7 | -11.2 | 3.0
O=C1NCCN1CCN1C(=O)c2ccccc2NC1c1ccccc1 (configuration not stated) | nt | -1.0 | nt | nt
CN(c1ccccc1)S(=O)(=O)c1ccc(Cl)c(C(=O)Nc2nc3ccccc3[nH]2)c1 | 99.2* | 41.8 | -13.4 | -1.4
O=C(O)c1ccc(-c2ccc(/C=N/Nc3ccc([N+](=O)[O-])cc3)o2)cc1 | nt | -43.7 | nt | nt
CC(NCc1cc(Br)ccc1OCC(=O)NCc1ccccc1)c1ccccc1 (configuration not stated) | 97.6* | 45.3 | 15.1 | 0.6
COc1ccc(C2/C=C\CN(Cc3ccco3)CC(=O)N2Cc2ccc(F)cc2)cc1 (configuration not stated) | nt | -12.4 | nt | nt
Cc1cc2c3c(c1)C1(C(=O)N3C(C)(C)CC2C)C(C#N)=C(N)Oc2cc(O)ccc21 (configuration not stated) | 100.1* | 47.9 | -21.1 | 7.2
CC1CCCC(C)N1/N=C/c1ccc(N(C)C)cc1 (configuration not stated) | 1.9 | 8.5 | 3.0 | -0.6
CCOC(=O)N1C=CC=C[C@@H]2[C@@H](N3C(=O)c4ccccc4C3=O)C(=O)N21 | -0.6 | -9.7 | -2.9 | -15.0
CC(=O)Nc1ccc(-c2nnc(SCC(=O)Nc3ccc4c(c3)oc3ccccc34)n2C)cc1 | 10.4 | 29.1 | 2.3 | -5.0
CCOc1ccc(Cn2c3ccc(OC)cc3c3nc4ccccc4nc32)cc1OC | 10.5 | 88.2* | 9.9 | -18.1
CCOC(=O)c1cc(-c2csc(Nc3c(C)cc(C)cc3C)n2)on1 | nt | 23.9 | nt | nt
